Our source for the growth values is PubChem BioAssay (NCI).

Among the test systems are HCT-15 colon; HT29 colon; SNB-75 CNS; SNB-19 CNS; U251 CNS; PC-3 prostate; SK-MEL-5 melanoma; UACC-62 melanoma; LOX IMVI melanoma; SK-MEL-28 melanoma; SK-MEL-2 melanoma; EKVX NSCLC; SN12C renal; UO-31 renal; TK-10 renal; ACHN renal; CAKI-1 renal; A498 renal; CCRF-CEM leukemia; MOLT-4 leukemia.
Assay in all cases: NCI-60 one-dose screen, 48 h (100 = growth as untreated, 0 = no growth, -100 = all killed)
Common to all, as to conditions: 10 µM unless noted

SMILES strings stand for the structures. The panel holds about 83,000 compounds, 20% with a hit somewhere; the sample as a whole holds those more often.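 Single-concentration screen, 48 h exposure, 96-well plates. Endpoint: percent growth. Below 10 = active.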 Unmarked numbers belong to inactive results. Activity calls are given as the source filed them.

In the case of `CS(=O)(=O)Nc1cc(-c2ccc3ncnc(Nc4ccc5c(cnn5Cc5ccccn5)c4)c3c2)cnc1Cl`, the growth in the test with HCT-15 colon is 99.2%; in the test on HT29 colon, 80.7%; in the test on SNB-75 CNS, 16.2%; with SNB-19 CNS, 80.6%; with U251 CNS it was 81.5%; in the test on PC-3 prostate, 72.8%. In addition, the growth in the test on SK-MEL-5 melanoma is 77.7%; with UACC-62 melanoma, 61.8%; in the test on LOX IMVI melanoma it was 71%; with SK-MEL-28 melanoma, 56.1%; in the test on SK-MEL-2 melanoma, 61.8%; with EKVX NSCLC, 80.8%. The growth in the test on SN12C renal was 72.5%; in the test on UO-31 renal it was 64.8%; in the test with TK-10 renal it was 65.5%; with ACHN renal it was 88%; with CAKI-1 renal it was 65.4%; with A498 renal it was 20.4%. Also, the growth with CCRF-CEM leukemia is 60%; in the test with MOLT-4 leukemia it was 78.7%.
As for `COc1cc(N2C(=O)[C@H](O)C2c2ccc(SC)cc2)cc(OC)c1OC` (stereo not given in full), the growth with HCT-15 colon is 12.8%; in the test with HT29 colon it was -14.5% (active); in the test with SNB-75 CNS, 83.8%; in the test with SNB-19 CNS, 35.9%; with U251 CNS, 14.4%; in the test on PC-3 prostate, 22.4%. Further, the growth in the test on SK-MEL-5 melanoma is -13.8% (active); in the test on UACC-62 melanoma it was 33.8%; in the test with LOX IMVI melanoma it was 25.5%; in the test with SK-MEL-28 melanoma, 67.1%; with SK-MEL-2 melanoma it was 16.6%; in the test on EKVX NSCLC it was 36.7%. Also, the growth is 28.7% with SN12C renal; 43.5% in the test with UO-31 renal; 40.7% in the test on TK-10 renal; 31.8% in the test on ACHN renal; 23.6% with CAKI-1 renal; -1.79% (active) in the test with A498 renal. Further, the growth is 3.99% (active) in the test with CCRF-CEM leukemia and 4.67% (active) with MOLT-4 leukemia.
As for `N#Cc1c(-c2ccc(Cl)cc2)nc(NN=Cc2cccc(O)c2)nc1N1CCOCC1`, the growth in the test on HCT-15 colon is 44.7%; with HT29 colon it was 69.8%; in the test with SNB-75 CNS, 46.1%; in the test on SNB-19 CNS, 86.9%; with U251 CNS, 61.6%; in the test with PC-3 prostate it was 63.8%. Also, the growth with SK-MEL-5 melanoma is 76.5%; with UACC-62 melanoma, 94.1%; in the test with LOX IMVI melanoma it was 61.7%; with SK-MEL-28 melanoma, 77.1%; in the test with SK-MEL-2 melanoma, 91.5%; with EKVX NSCLC it was 66.6%. In addition, the growth is 78.3% in the test with SN12C renal; 35.7% in the test with UO-31 renal; 79% in the test with TK-10 renal; 60.9% in the test on ACHN renal; 60.5% with CAKI-1 renal; 75.1% in the test with A498 renal. Besides, the growth is 36.2% in the test with CCRF-CEM leukemia and 39.8% with MOLT-4 leukemia.
On to `CC1=C(CCC(C)N(C)Cc2ccc(OCCCN3CCCC3)cc2)C(C)(C)CCC1` (stereo not given), for which the growth in the test on HCT-15 colon was -14% (active); with HT29 colon, -12% (active); in the test with SNB-75 CNS, 63.1%; in the test with SNB-19 CNS, 41.8%; in the test on U251 CNS, -11.9% (active); with PC-3 prostate, 31.8%. Also, the growth in the test with SK-MEL-5 melanoma is -93.7% (active); in the test on UACC-62 melanoma, -63.9% (active); in the test on LOX IMVI melanoma it was -81.4% (active); with SK-MEL-28 melanoma, -80.6% (active); in the test with SK-MEL-2 melanoma it was -55.2% (active); with EKVX NSCLC, 47.4%. The growth in the test on SN12C renal was 56.9%; in the test on UO-31 renal, 20.3%; in the test on TK-10 renal, 49.9%; in the test on ACHN renal, 36.8%; in the test on CAKI-1 renal it was 49.9%; in the test with A498 renal it was 57.2%. For the same compound, the growth was 11.1% with CCRF-CEM leukemia and -24.2% (active) in the test with MOLT-4 leukemia.
Take `O=C1/C(=C/c2ccc(-c3ccc(Br)cc3)o2)SC(=S)N1CCc1ccc(O)cc1`: the growth with HCT-15 colon is 78.9%; in the test on HT29 colon, 76.8%; in the test on SNB-75 CNS it was 37.9%; in the test with SNB-19 CNS it was 85.5%; with U251 CNS it was 78.9%; in the test with PC-3 prostate, 61.3%. The growth with SK-MEL-5 melanoma was 92.5%; in the test with UACC-62 melanoma it was 49.6%; in the test on LOX IMVI melanoma, 71.7%; in the test with SK-MEL-28 melanoma, 103%; with SK-MEL-2 melanoma, 2.89% (active); in the test with EKVX NSCLC, 77.2%. Moreover, the growth in the test with SN12C renal was 69.6%; in the test on UO-31 renal it was 39.9%; in the test on TK-10 renal it was 87%; in the test with ACHN renal, 83.9%; in the test on CAKI-1 renal, 39.1%; in the test on A498 renal, 64.7%. The growth was 21.7% with CCRF-CEM leukemia and 33.6% with MOLT-4 leukemia.
For `O=C(O)[C@@H]1c2ccccc2-c2ccccc2[C@H]1C(=O)O`, the growth in the test on HCT-15 colon was 101%; with HT29 colon, 102%; with SNB-75 CNS, 93.3%; in the test on SNB-19 CNS it was 100%; with U251 CNS, 106%; with PC-3 prostate it was 90.9%. The growth in the test on SK-MEL-5 melanoma is 110%; in the test on UACC-62 melanoma it was 96%; in the test on LOX IMVI melanoma, 99.3%; in the test on SK-MEL-28 melanoma it was 102%; with SK-MEL-2 melanoma, 123%; in the test on EKVX NSCLC, 100%. The growth was 99.6% in the test with SN12C renal; 66.3% with UO-31 renal; 105% with TK-10 renal; 98.7% in the test with ACHN renal; 96.5% in the test with CAKI-1 renal; 96.6% in the test with A498 renal. Besides, the growth in the test with CCRF-CEM leukemia is 87.1%; in the test with MOLT-4 leukemia it was 107%.
In the case of `CCOC(=O)c1cc(-c2ccc([N+](=O)[O-])cc2)n(-c2ccc(C(=O)O)c(O)c2)c1C`, the growth in the test with HCT-15 colon was 50.2%; with HT29 colon, 44.2%; in the test with SNB-75 CNS, 53.5%; with SNB-19 CNS it was 90.7%; in the test on U251 CNS, 70.9%; in the test with PC-3 prostate, 23.5%. In addition, the growth is 52% in the test with SK-MEL-5 melanoma; 54% in the test on UACC-62 melanoma; 66.8% in the test on LOX IMVI melanoma; 90.5% with SK-MEL-28 melanoma; 53.8% in the test with SK-MEL-2 melanoma; 55.3% in the test on EKVX NSCLC. Besides, the growth in the test on SN12C renal was 72.7%; in the test on UO-31 renal, 24.5%; in the test with TK-10 renal, 101%; in the test with ACHN renal it was 68.7%; with CAKI-1 renal, 79.4%; in the test on A498 renal it was 76.4%. For the same compound, the growth with CCRF-CEM leukemia was 50%; in the test with MOLT-4 leukemia it was 27.2%.
